Bioassay records (PubChem BioAssay)
A selection: hits, their analogues and other compounds. The true share with any hit is near 1.8%.
F508del corr – F508del CFTR correction, initial screen, CFBE line, single point; CFBE cells, YFP halide quenching; stimulated with forskolin plus potentiator P3; % fluorescence drop versus neutral controls; activity (quench increase), % at 7.58 µM; hit rate 0.36% among 350,000;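 active = mean added fluorescence quench of at least 8% versus neutral control, with both replicates also reaching 8%; inconclusive = only one of the mean or replicate conditions met; inactive = mean below 8% and not both replicates reaching 8%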;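 note: cells transiently co-express mutant CFTR-F508del with the halide-sensitive YFP; corrector assay measuring rescue of mutant channel to the surface after 24 h compound exposure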
EWS-Fli block – EWS/Fli-driven NR0B1 reporter inhibitors, primary screen, A673 cells, NR0B1 luciferase, luminescence, MLPCN library; viability-normalised; inhibition, % at 12.6 µM; hit rate 0.67% among 350,000; AID 651661, 2012;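 active = mean inhibition of at least 50% after viability correction, with every replicate also passing that limit; inconclusive = mean reaches 50% but only one of two replicates passes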;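 note: firefly luciferase signal divided by Alamar Blue viability fluorescence both relative to DMSO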
LGR2 antag – inhibitors of bursicon-induced LGR2 CRE-luciferase signal, primary screen, cell-based, HEK293, CRE-luciferase reporter, bursicon stimulation. bursicon-stimulated, 4 h. inhibition, % at 9.99 µM. hit rate 0.35% among 380,000. AID 720647, 2013;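 active = drop in luminescence signal, shown as inhibition above about 50% in the replicate tests, limit read from the data, passing the limit was not always enough; inconclusive = probably only some replicates passing the limit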;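 note: agonist challenge used bursicon conditioned medium at about half maximal strength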
PAX8 reporter – inhibitors of PAX8-driven TPO luciferase reporter, primary screen, RMG-I cells, single concentration; SteadyGlo, 24 h; inhibition, % at 12.6 µM; hit rate 1.2% among 360,000;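 active = mean replicate inhibition at least 60% with every replicate also reaching 60%; inconclusive = only one of the two criteria is met; inactive = mean below 60% and not all replicates reaching 60%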;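 note: luciferase light reporting Pax8 driven TPO promoter activity; plate controls were median of neutral control wells for no effect and mitoxantrone controls for full effect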
Numbers without * were called inactive; u = inconclusive; x = not tested or not shown.

SMILES	F508del corr	EWS-Fli block	LGR2 antag	PAX8 reporter
CCCC#Cc1ccc([C@@H]2[C@H]3CN(S(=O)(=O)c4ccccc4F)CCCCN3[C@H]2CO)cc1	-1	18	20	95*
CC(C)NC(=O)Nc1cccc2c1O[C@@H](CN(C)C(=O)Nc1cccc3ccccc13)[C@H](C)CN([C@H](C)CO)C2=O	0	1	-8	12
C[C@H]1CN([C@@H](C)CO)C(=O)c2cc(NS(C)(=O)=O)ccc2O[C@H]1CN(C)Cc1ccc(C(=O)Nc2ccccc2N)cc1	-2	14	-6	x
CC(C1CCN(Cc2cn(C)nc2-c2cccc(Cl)c2)CC1)N1CCOCC1 (configuration not stated)	0	1	-5	11
CCC(=O)Nc1ccc(Br)c(Cl)c1	x	x	x	-7
Cc1cccc(-n2ncc3c(N(C)C4CCCCC4)ncnc32)c1	-1	73*	88*	47
Cc1[nH]c2ccccc2c1C(=O)C(C)OC(=O)c1ccc([N+](=O)[O-])o1 (configuration not stated)	-1	9	13	62*
C[C@H]1Oc2ccccc2C(=O)C1C(=O)c1ccccc1 (some centres not stated)	3	-23	-3	-44
C[C@@H]1CCCCO[C@H](CN(C)C(=O)C2CCCCC2)[C@H](C)CN([C@@H](C)CO)C(=O)c2cc(NS(=O)(=O)c3ccc(Cl)cc3)ccc2O1	-1	12	23	76*
COCCNC(=O)CN1C(=O)COc2ccc(S(=O)(=O)N3CCCCCC3)cc21	0	x	19	-14
O=C1C=CCC(/C=C/c2ccccc2)O1 (configuration not stated)	15*	8	41	-2
CO[C@H]1CN(C)C(=O)c2cc(NC(C)=O)ccc2OC[C@@H](C)N(CC2CCCCC2)C[C@@H]1C	-1	5	-5	0
Cc1cccc(NC(=O)CSCC(=O)Nc2ccc(N3CCOCC3)cc2N2CCOCC2)c1	1	-6	9	3
O=C(Nc1ccc(F)cc1)c1nc(S(=O)(=O)Cc2ccccc2)ncc1Cl	5	56*	-4	104*
COc1ccc(C)cc1NC(=O)C1CCN(S(=O)(=O)c2c(C)noc2C)CC1	-1	17	-11	6
c1ccc(-n2nnc3c(N4CCOCC4)ncnc32)cc1	x	x	83*	x
COc1ccc(Nc2ncnc3scc(-c4ccc(OC)cc4)c23)cc1	6	65*	-5	35
Cc1cccc(NC(=O)c2ccc(S(=O)(=O)N3CCCCC3C)cc2)n1 (configuration not stated)	1	x	-7	-36
COc1ccc(S(=O)(=O)Nc2cccc(-c3ccc4nncn4n3)c2)cc1	3	64*	9	41
COC(=O)C1=C(O)/C(=C\c2ccc(CNC(=O)C(=O)Nc3ccc(C)c(C)c3)o2)N=C1C	x	x	8	x
COC(=O)c1cccc(NC(=O)/C=C/c2cccc([N+](=O)[O-])c2)c1	-1	14	-7	x
C[C@@H]1CCCCO[C@@H](CN(C)S(=O)(=O)c2ccccc2)[C@H](C)CN([C@H](C)CO)C(=O)c2cc(NS(=O)(=O)c3ccc(Cl)cc3)ccc2O1	-2	8	23	66*
COc1cccc(S(=O)(=O)N(C)C[C@H]2OCc3ccccc3-c3c(n(C)c4ccccc34)C(=O)N([C@@H](C)CO)C[C@H]2C)c1	7	25	27	86*
CCC(=O)N1CC(=O)N2[C@@H](CO)[C@@H](c3ccc(C#Cc4cccc(F)c4)cc3)[C@@H]2C1	1	4	-11	x
Cc1cccc(C(=O)NCCc2ccccc2)c1	-2	-42	-13	-72
SMILES	F508del corr	EWS-Fli block	LGR2 antag	PAX8 reporter
CC(C)C#Cc1ccc([C@@H]2[C@@H](CO)N3C(=O)CN(S(=O)(=O)c4ccccc4)C[C@@H]23)cc1	12*	-7	-6	3
Cn1cnc([N+](=O)[O-])c1S(=O)(=O)Nc1ccccc1	-1	-25	8	0
Nc1nnn(CC(=O)N/N=C/c2cccc3ccccc23)n1	x	x	9	x
C[C@@H]1CN([C@@H](C)CO)C(=O)c2cc(/C=C/c3ccccc3)cnc2O[C@@H]1CN(C)C(=O)Nc1ccc(C(F)(F)F)cc1	2	52*	22	x
O=C(NC1CCCCC1)C(c1cccnc1)N(C(=O)CCl)c1ccc(F)cc1 (configuration not stated)	1	57*	0	109*
CCS(=O)(=O)Nc1ccc2c(c1)C(=O)N(C)[C@@H]1CC[C@@H](CC(=O)N[C@H]3CCN(Cc4ccccc4)C3)O[C@H]1CO2	x	0	14	-4
COc1cc(/C=N/NC(=O)c2ccc3nc[nH]c3c2)cc(OC)c1OC(C)=O	1	8	0	7
